{
  "source": "paper PMC7862700",
  "about": "“An all-to-all approach to the identification of sequence-specific readers for epigenetic DNA modifications on cytosine”",
  "assay_in_all_cases": "DAPPL (digital affinity profiling via proximity ligation, sequencing); 10 mM Tris-HCl pH 7.5, 50 mM NaCl, 1 mM DTT, 4% glycerol, room temperature, 30 min; GST-TFs on glutathione beads, 16-mer random dsDNA library, 0.1% formaldehyde crosslink after washing; high values mean tight binding",
  "conditions_in_all_cases": "protein: recombinant; tags: N-terminal GST; dsDNA, one strand shown",
  "key": {"FLI1": {"molecular_target": "T1, FLI1 (Homo sapiens, UniProt Q01543 1-452)", "T1 sequence": "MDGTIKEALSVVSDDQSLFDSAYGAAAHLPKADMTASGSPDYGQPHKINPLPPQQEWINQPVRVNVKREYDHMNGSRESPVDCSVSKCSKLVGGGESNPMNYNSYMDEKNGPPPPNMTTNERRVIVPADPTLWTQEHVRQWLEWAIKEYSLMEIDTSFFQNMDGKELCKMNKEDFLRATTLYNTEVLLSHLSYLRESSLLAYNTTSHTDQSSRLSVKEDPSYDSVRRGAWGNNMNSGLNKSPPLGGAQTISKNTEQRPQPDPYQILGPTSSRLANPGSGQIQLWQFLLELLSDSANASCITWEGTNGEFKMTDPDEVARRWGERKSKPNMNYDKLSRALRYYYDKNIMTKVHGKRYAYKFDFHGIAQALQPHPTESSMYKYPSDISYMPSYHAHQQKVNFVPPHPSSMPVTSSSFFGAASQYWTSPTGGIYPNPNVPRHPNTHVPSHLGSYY", "outline": "(§1)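 Human transcription factors fused to GST were expressed in yeast, captured on glutathione beads, given DNA barcodes and pooled with a GST-only negative control. Pools were incubated with 200 nmole of a 16-mer random double-stranded DNA library in Tris/NaCl/DTT/glycerol buffer at room temperature for 30 min. They were then washed, crosslinked with 0.1% formaldehyde, proximity-ligated (BsaI/T4 ligase, 1 h, 37 °C), PCR-amplified and sequenced on an Illumina NextSeq500. Binding signal is each 6-mer's read frequency for a factor divided by its frequency for the GST control.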"}, "ELK1": {"molecular_target": "T2, ELK1 (Homo sapiens, UniProt P19419 1-428)", "T2 sequence": "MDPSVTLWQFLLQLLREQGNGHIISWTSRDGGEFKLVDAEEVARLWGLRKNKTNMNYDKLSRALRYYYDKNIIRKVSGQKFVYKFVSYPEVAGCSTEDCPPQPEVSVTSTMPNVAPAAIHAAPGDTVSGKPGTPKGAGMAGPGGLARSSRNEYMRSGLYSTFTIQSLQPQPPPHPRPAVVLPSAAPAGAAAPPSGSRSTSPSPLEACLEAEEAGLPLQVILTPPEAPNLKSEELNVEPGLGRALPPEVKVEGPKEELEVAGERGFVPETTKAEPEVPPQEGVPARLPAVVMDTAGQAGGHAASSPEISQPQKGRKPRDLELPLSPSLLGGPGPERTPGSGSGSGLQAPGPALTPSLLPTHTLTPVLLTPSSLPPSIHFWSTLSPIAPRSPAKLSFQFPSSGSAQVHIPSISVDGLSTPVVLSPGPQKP", "outline": "as §1"}, "GABPA": {"molecular_target": "T3, GABPA (Homo sapiens, UniProt Q06546 1-454)", "T3 sequence": "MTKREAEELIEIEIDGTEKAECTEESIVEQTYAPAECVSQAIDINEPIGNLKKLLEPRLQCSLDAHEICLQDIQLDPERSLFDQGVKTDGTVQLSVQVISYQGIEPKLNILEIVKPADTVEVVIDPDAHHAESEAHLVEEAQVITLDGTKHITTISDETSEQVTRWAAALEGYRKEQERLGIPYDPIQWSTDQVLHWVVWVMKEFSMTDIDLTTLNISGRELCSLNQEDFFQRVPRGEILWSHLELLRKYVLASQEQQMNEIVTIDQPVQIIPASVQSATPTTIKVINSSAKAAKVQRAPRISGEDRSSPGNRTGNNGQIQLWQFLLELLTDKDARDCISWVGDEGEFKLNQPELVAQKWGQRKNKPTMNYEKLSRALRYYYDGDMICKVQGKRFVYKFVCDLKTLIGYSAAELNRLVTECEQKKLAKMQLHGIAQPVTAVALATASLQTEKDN", "outline": "as §1"}, "ERG": {"molecular_target": "T4, ERG (Homo sapiens, UniProt P11308 1-479)", "T4 sequence": "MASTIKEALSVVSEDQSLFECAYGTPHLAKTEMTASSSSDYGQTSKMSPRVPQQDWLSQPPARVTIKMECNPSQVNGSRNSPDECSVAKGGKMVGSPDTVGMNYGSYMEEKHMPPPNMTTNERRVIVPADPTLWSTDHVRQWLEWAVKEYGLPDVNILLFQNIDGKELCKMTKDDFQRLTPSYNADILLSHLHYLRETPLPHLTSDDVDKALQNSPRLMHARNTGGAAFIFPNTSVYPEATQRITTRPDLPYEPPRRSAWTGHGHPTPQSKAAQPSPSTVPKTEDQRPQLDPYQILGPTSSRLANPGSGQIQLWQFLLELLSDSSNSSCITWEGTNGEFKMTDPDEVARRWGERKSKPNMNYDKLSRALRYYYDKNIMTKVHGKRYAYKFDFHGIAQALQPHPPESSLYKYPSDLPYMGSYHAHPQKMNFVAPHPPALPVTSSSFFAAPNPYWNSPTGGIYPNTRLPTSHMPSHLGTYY", "outline": "as §1"}, "ELF1": {"molecular_target": "ELF1 (Homo sapiens, UniProt P32519 1-619)", "sequence (P32519 whole entry)": "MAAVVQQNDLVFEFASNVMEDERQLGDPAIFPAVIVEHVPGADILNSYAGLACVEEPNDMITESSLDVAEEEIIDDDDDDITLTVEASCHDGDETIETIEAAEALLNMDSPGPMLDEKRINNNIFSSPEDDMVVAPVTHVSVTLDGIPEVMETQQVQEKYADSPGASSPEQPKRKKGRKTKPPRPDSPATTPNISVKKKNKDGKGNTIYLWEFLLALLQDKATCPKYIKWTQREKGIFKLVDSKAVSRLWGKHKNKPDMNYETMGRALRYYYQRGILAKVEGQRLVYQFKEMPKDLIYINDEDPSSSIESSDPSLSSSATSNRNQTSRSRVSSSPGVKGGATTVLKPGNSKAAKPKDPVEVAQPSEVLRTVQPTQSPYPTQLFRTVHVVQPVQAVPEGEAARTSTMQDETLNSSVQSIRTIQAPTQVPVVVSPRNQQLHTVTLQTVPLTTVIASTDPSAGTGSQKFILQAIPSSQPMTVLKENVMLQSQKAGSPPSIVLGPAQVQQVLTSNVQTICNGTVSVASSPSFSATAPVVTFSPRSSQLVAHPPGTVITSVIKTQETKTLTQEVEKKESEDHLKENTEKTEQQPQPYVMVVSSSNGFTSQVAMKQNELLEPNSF", "outline": "as §1"}, "EHF": {"molecular_target": "T5, EHF (Homo sapiens, UniProt Q9NZC4 1-300)", "T5 sequence": "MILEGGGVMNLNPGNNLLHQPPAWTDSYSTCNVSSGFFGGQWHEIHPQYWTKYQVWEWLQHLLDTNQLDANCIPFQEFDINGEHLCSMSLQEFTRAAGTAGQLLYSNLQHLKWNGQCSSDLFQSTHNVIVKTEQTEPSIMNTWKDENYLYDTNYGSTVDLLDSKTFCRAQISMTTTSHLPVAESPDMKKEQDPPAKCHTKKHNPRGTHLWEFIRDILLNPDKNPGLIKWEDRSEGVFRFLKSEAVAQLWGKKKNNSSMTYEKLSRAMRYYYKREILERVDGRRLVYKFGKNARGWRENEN", "outline": "as §1"}, "SPI1": {"molecular_target": "SPI1 (Homo sapiens, UniProt P17947 1-270)", "outline": "as §1"}, "SPIB": {"molecular_target": "SPIB (Homo sapiens, UniProt Q01892 1-262)", "sequence (Q01892 whole entry)": "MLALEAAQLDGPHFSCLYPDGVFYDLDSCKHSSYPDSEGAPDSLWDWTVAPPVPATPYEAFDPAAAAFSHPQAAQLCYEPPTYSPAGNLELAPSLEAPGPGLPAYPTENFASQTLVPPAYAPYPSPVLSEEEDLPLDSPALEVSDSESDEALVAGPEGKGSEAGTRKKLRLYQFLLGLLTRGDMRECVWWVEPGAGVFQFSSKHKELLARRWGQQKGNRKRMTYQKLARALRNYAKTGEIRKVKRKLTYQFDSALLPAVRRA", "outline": "as §1"}, "ELK3": {"molecular_target": "T6, ELK3 (Homo sapiens, UniProt P41970 1-407)", "T6 sequence": "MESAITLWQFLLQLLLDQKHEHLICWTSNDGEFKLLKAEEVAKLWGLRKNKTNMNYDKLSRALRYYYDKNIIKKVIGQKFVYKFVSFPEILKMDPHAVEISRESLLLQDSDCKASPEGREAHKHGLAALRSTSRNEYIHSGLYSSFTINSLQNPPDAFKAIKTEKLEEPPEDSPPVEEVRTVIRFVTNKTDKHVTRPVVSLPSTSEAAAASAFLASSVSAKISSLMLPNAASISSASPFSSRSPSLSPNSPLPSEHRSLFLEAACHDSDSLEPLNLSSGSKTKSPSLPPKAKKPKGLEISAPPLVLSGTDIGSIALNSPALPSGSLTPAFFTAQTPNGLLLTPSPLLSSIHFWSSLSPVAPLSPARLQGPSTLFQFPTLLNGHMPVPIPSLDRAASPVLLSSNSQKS", "outline": "as §1"}},
  "data": [
    {"sequence": "ATGGAT", "values": [
      {"measurement": "binding signal", "setting": "FLI1", "value": "1.06 fold enrichment (6-mer frequency, TF over GST control)"},
      {"measurement": "binding signal", "setting": "ELK1", "value": "1.11 fold enrichment (6-mer frequency, TF over GST control)"},
      {"measurement": "binding signal", "setting": "GABPA", "value": "1.18 fold enrichment (6-mer frequency, TF over GST control)"},
      {"measurement": "binding signal", "setting": "ERG", "value": "1.08 fold enrichment (6-mer frequency, TF over GST control)"},
      {"measurement": "binding signal", "setting": "ELF1", "value": "1.04 fold enrichment (6-mer frequency, TF over GST control)"},
      {"measurement": "binding signal", "setting": "EHF", "value": "1.09 fold enrichment (6-mer frequency, TF over GST control)"},
      {"measurement": "binding signal", "setting": "SPI1", "value": "1.06 fold enrichment (6-mer frequency, TF over GST control)"},
      {"measurement": "binding signal", "setting": "SPIB", "value": "1.14 fold enrichment (6-mer frequency, TF over GST control)"},
      {"measurement": "binding signal", "setting": "ELK3", "value": "1.2 fold enrichment (6-mer frequency, TF over GST control)"}
    ]}
  ]
}
